# From PubChem BioAssay (Tox21)
# Calls of active or inactive are those of the source. Calls come from the whole dose curve; as a rule, active = well fitted curve in the direction sought with a large enough effect in the repeat runs; inconclusive = weak or mixed curves; inactive = flat fitted curve, though single readings scatter.
# Assay: qHTS assay to test for compound auto fluorescence at 460 nm (blue) in HEK293 cell free culture (AID 720681)
# Settings: cell-free medium, autofluorescence 405/460 nm (blue); series mostly up to 91.3 µM; fluorescence, % of fluorescent control: at the top concentration
# Description: U.S. Tox21 Program National Center for Advancing Translational Sciences [NCATS] NIH Chemical Genomics Center [NCGC] U.S. Environmental Protection Agency [EPA] National Institutes of Environmental Health Sciences [NIEHS] National Toxicology Program [NTP] U.S. Food and Drug Administration [FDA] Tox21 Assay Overview: Compound auto fluorescence often interferes with screening of the compound library against various biological targets and signaling pathways. Some of these compounds may have fluorophoric properties. Such properties may interfere with the assay outputs resulting in false positives and/or negatives. To decrease such complications and ensure the compound activities are relevant in terms of biological response, the Tox21 10K compound library was screened for auto fluorescence. From the fluorophores used as reporter signals in our screening assays, the auto fluorescence equivalencies of compounds against three fluorophores have been evaluated: Triamterene, Fluorescein and Rose Bengal sodium for blue, green and red fluorescence, respectively. The fluorescence intensities were measured using Excitation/Emission wavelengths at 405/460nm, 485/535nm and 540/590nm for blue, green and red labels, respectively. This assay includes the blue fluorescence data.
# Tox21 Assay Protocol Summary: 5 uL of culture medium (DMEM containing 10% FBS) per well was dispensed into black wall/clear bottom 1536-well plates using a Multidrop Combi Dispenser (ThermoFisher Scientific, Waltham, MA). After 23 nL compound or DMSO vehicle was transferred into assay plate by a pintool work station (Kalypsys, San Diego, CA), fluorescence intensities in the assay plates were measured by an Envision (PerkinElmer, Shelton, CT) plate reader using three labels for measuring blue, green and red fluorescence at […] 460, 535 and 590nm respectively.
# % is set by controls: 0 for no effect and ±100 for the full control effect.
SMILES,"fluorescence, % of fluorescent control",Potency
CC(=O)c1ccc[nH]1,-0.106% (inactive),
CCC1CCC(CCC(=O)O)C1 (stereo not given),0.0119% [at 95.7 µM] (inactive),
Cc1ccc(NC(=O)N(C)C)cc1NC(=O)N(C)C,-0.0071% (inactive),
Cc1c(C2(c3cc(Br)c(O)c(Br)c3C)OS(=O)(=O)c3ccccc32)cc(Br)c(O)c1Br,-1.05% (inactive),
CC(C)(C)S,0.0461% [at 95.7 µM] (inactive),
CC(CO)(CO)C(=O)O,0.0228% [at 95.7 µM] (inactive),
Nc1nc2ccc(OC(F)(F)F)cc2s1,-0.0219% [at 46 µM] (inactive),
ClC1=C(Cl)C1(Cl)Cl,-0.0018% [at 95.7 µM] (inactive),
CCCCCCC(O)CCCCCCCCCCC(=O)OC (stereo not given),-0.119% (inactive),
Nc1c(Cl)cc(Cl)cc1[N+](=O)[O-],-0.196% (inactive),
Nc1cccc2c(N)cccc12,0.396% (inactive),
CC(C)Cc1ccc(CC(=O)O)cc1,-0.0036% [at 46 µM] (inactive),
Cc1cccc(C)c1NC(=O)c1cc(S(N)(=O)=O)c(Cl)cc1O,0.149% [at 46 µM] (inactive),
C=C(C)c1ccccc1,1.35% (inactive),
O=[N+]([O-])C1(Br)COCOC1,-0.0003% (inactive),
O=P(O)(O)Oc1ccccc1,-0.0096% (inactive),
COC(C)(C)OC,-0.504% (inactive),
Nc1ccc(N=Nc2ccc(N)cc2)cc1,-0.792% [at 46 µM] (inactive),
CN(C)CC/C=C1\c2ccccc2Sc2ccc(Cl)cc21,-0.0902% [at 46 µM] (inactive),
CCN(CC)c1ccc(C(=C2C=CC(=[N+](CC)CC)C=C2)c2ccc(S(=O)(=O)O)cc2S(=O)(=O)[O-])cc1,1.07% (inactive),

SMILES,"fluorescence, % of fluorescent control",Potency
CC(=O)OCC1=C(C(=O)O)N2C(=O)[C@@H](NC(=O)CSc3ccncc3)[C@H]2SC1,-0.138% [at 46 µM] (inactive),
O=S(=O)(O)CO,-0.041% (inactive),
CC(C)(O)CCc1ccccc1,-0.0152% (inactive),
O=C1[C@@H]2[C@H]3CC[C@H](C3)[C@@H]2C(=O)N1CCCCN1CCN(c2ncccn2)CC1,0.0838% [at 46 µM] (inactive),
CSSc1ccoc1C,0.11% (inactive),
CCNc1nc(N)nc(Cl)n1,0.0467% (inactive),
CCCCC[C@H](O)/C=C/[C@H]1[C@H](O)CC(=O)[C@@H]1C/C=C\CCCC(=O)O,0.22% [at 46 µM] (inactive),
CC1CCC(C(C)CS)CC1S (stereo not given),0.103% (inactive),
O[C@@H](CNC[C@H](O)[C@H]1CCc2cc(F)ccc2O1)[C@@H]1CCc2cc(F)ccc2O1,-0.0844% [at 46 µM] (inactive),
O=C(O)c1cccc(Oc2ccccc2)c1,-0.158% (inactive),
CCN(Cc1cccc(S(=O)(=O)O)c1)c1ccc(C(=C2C=CC(=[N+](CC)Cc3cccc(S(=O)(=O)O)c3)C=C2)c2ccccc2S(=O)(=O)[O-])cc1,0.733% (inactive),
C=CC(=O)O,,inactive
COc1ccc2nc(S(=O)Cc3ncc(C)c(OC)c3C)[nH]c2c1 (stereo not given),,inactive
CCCOC(=O)c1c(Cl)c(Cl)c(Cl)c(Cl)c1C(=O)OCCC,0.0213% (inactive),
CC(C)N(C)C,-0.0388% (inactive),
Cc1ccc(Cl)cc1N,-0.0777% [at 95.7 µM] (inactive),
CCCCC(CC)COS(=O)(=O)O (stereo not given),,inactive
COC(=O)CC(C(C)=O)C(=O)OC (stereo not given),-0.0806% (inactive),
CCCCCCCCCCCCCC(=O)OCC(O)CO (stereo not given),-0.0276% (inactive),
O=C(Nc1ccc(C(=O)O)c(O)c1)c1ccccc1,0.127% [at 46 µM] (inactive),
